Molecules are shown by their SMILES. The campaign covered roughly 200,000 compounds. About 18,000 (9%) were called active. The sample holds actives, similar compounds and a random draw of the others, so the mix is not that of the screen. Values without a mark were called inactive. No stated cut-off is given here; in the data, active means inhibition above about 50%; inactive means the rest.

A short description of the test: Leishmania major promastigote growth inhibition, primary screen (AID 1063).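 Further: promastigotes grown with compound for 44 hours at 28 °C.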 The conditions noted are these: Leishmania major promastigotes, resazurin fluorescence viability; at 10 µM; stronger effect = higher value. A general note: The colour change of resazurin is a common sign of viable cells or microbes.
Broadly, the inhibition is the drop in the measured response relative to a control, in per cent. With `COc1cccc(C(=O)Nc2cccnc2)c1OC`, the inhibition was -4.33%.

For the compound `O=C(Cc1ccc(S(=O)(=O)N2CCCC2)s1)NC1CCCCCC1`, the inhibition is 93.5% (active).

For the compound `O=C(Nc1cc(S(=O)(=O)N2CCOCC2)ccc1Cl)c1cc(=O)c2ccccc2o1`, the inhibition was 31.5%.

For the compound `COc1cccc(CNC(=O)CCN2C(=S)NC(C)(C)CC2C)c1` (stereo not given), the inhibition was -13.5%.

Turning to `Cc1cc([N+](=O)[O-])c(-c2ccc(/C=N/n3cnnc3)o2)cc1Cl`, the inhibition is 2.86%.

Consider `O=S1(=O)CCC(NC(=S)SCc2ccccc2Br)C1` (stereo not given), for which the inhibition is 89.6% (active).

Take `Cc1cc(C)nc(/N=C2\NC(=O)CC(C(=O)O)N2c2ccc(Cl)cc2Cl)n1` (stereo not given): the inhibition is -2.66%.

Regarding `Fc1cc(Br)ccc1NC(=S)Nc1cccnc1`, the inhibition is 5.1%.

In the case of `COc1cccc(CNC(=O)CCC2CCCN(Cc3ccc(OC(F)F)cc3)C2)c1` (stereo not given), the inhibition is 98.5% (active).

On to `CC(C)(C)NC(=O)c1ccc(Cn2cc(C(F)(F)F)ccc2=O)cc1`, for which the inhibition was -0.17%.

Consider `Cn1cnc([N+](=O)[O-])c1Sc1ccccc1`, for which the inhibition is 51.5% (active).

With `Oc1ccc(Br)cc1C=Nc1ccc2[nH]ncc2c1`, the inhibition is -4.98%.

Regarding `Cc1ccc(-n2c(C)cc(/C=N\NC(=O)CC(=O)NC(C)C)c2C)cc1`, the inhibition is -3.17%.

As for `CC(CO)NCC12CC3CC(CC(C3)C1)C2` (stereo not given), the inhibition is 7.47%.

On to `CCOc1ccc(C(=O)Nc2cccc(-c3ccc4nncn4n3)c2)cc1`, for which the inhibition is -2.57%.

For the compound `Oc1oc(-c2ccccc2Br)nc1/C=N/c1ccccn1`, the inhibition is -5.62%.

On to `Nc1c(NCCc2ccccc2)c2ccccc2oc1=O`, for which the inhibition is -2.7%.

With `CCC(C)c1ccc(NC(=S)NCc2ccccn2)cc1` (stereo not given), the inhibition was -0.38%.

Turning to `O=C(/C=C/c1ccc(F)cc1)NCCNC(=O)/C=C/c1ccc(F)cc1`, the inhibition is -1.31%.

Take `COC(=O)c1c(NC(=O)CCCC(=O)O)sc2c1CCCCC2`: the inhibition is -4.64%.

With `Cc1cc(N2CCN(S(=O)(=O)c3ccc(C)c(C)c3)CC2)c2ccccc2n1`, the inhibition was 98.6% (active).

On to `O=C(Nc1nnc(Cc2ccccc2)s1)c1cnccn1`, for which the inhibition was 1.06%.

As for `NC(=O)C[n+]1cccc(C(N)=O)c1`, the inhibition is -3%.

With `COc1ccc(CC2(CO)CCN(Cc3cnn(C)c3)CC2)cc1`, the inhibition is 91.4% (active).

For `O=C(C1CCN(S(=O)(=O)Cc2ccccc2)CC1)N1CCCc2ccccc21`, the inhibition is 24.6%.

Consider `COc1ccc(-c2nc(N)sc2C2(O)C(=O)Nc3c(Br)cc(F)cc32)cc1OC` (stereo not given), for which the inhibition was -2.63%.

With `Cc1cccc2nc(CSc3nc4[nH]ncc4c(=O)n3-c3cccc(Cl)c3)cc(=O)n12`, the inhibition was 56.1% (active).

In the case of `COc1ccc(N2CCN(C(c3cc4ccc(C)cc4[nH]c3=O)c3nnnn3C3CCCC3)CC2)cc1` (stereo not given), the inhibition was 75.4% (active).

Regarding `CC(C)NC(=O)/C(C#N)=C\c1ccc(N(C)C)c(Br)c1`, the inhibition is 64.6% (active).

Take `O=C(NCCCNc1ccc([N+](=O)[O-])cc1Cl)c1ccccc1F`: the inhibition was 11.1%.

In the case of `CCC(C)(C)NC(=O)C(c1ccccn1)N(C(=O)c1csnn1)c1ccccc1` (stereo not given), the inhibition was -5.39%.

Turning to `C=CCn1cc(C(=O)NCc2ccc(Cl)cc2)c(=O)c2cc(S(=O)(=O)N(CC)CC)ccc21`, the inhibition is 13.9%.

Regarding `CN(C)C=NC(=O)c1cccn1-c1ncc(C(F)(F)F)cc1Cl`, the inhibition is -3.59%.

Take `COc1ccc(C)cc1NC(=O)C(Sc1ccccc1)c1ccccc1` (stereo not given): the inhibition was 3.92%.

Consider `Cc1nnc(SCC(=O)NCCOc2ccc(Cl)cc2)n1-c1ccccc1`, for which the inhibition was -1.38%.

As to `Cc1nn(C)c(C)c1Sc1ccccc1N`, the inhibition is -5.83%.

Consider `COc1ccc(C2Nc3ccccc3C(=O)N2c2ccc(F)cc2)cc1Cn1nnc2ccccc21` (stereo not given), for which the inhibition is 20.3%.

In the case of `O=C(CNC1CCCCC1)NCC1(c2ccccc2)CCCC1`, the inhibition is 19.4%.

For `COCCCNC(=S)NC(=O)c1ccc([N+](=O)[O-])cc1`, the inhibition is -8.2%.

On to `CCCC(=O)NC(=S)Nc1ccc(CN2CCOCC2)cc1`, for which the inhibition is 5.07%.

Take `Cc1cccc(-c2ncc(CN3CCC(CO)(CCCc4ccccc4)CC3)cn2)c1`: the inhibition was 15.9%.

Take `COc1cc2c(cc1O)C(SC)=NC(C)(C)C2`: the inhibition was 77.2% (active).

Consider `C/C(Cc1ccccc1)=N\NC(=O)CNC(=O)c1cccc(Br)c1`, for which the inhibition was 51.4% (active).

For the compound `COc1ccccc1N1CCN(C(=O)c2cc(-c3ccc(Cl)c(Cl)c3)on2)CC1`, the inhibition was -6.68%.

On to `CC(Sc1cccc[n+]1[O-])C(=O)Nc1cccc(S(=O)(=O)N2CCOCC2)c1` (stereo not given), for which the inhibition was -4.48%.

With `CN(C)c1cc[n+](Cc2ccccc2)cc1`, the inhibition is -2.95%.

As to `COc1cccc(NC(=S)N(CCc2c(C)[nH]c3ccccc23)Cc2ccco2)c1`, the inhibition was 19.9%.

`Clc1ccccc1-c1cc(COc2ccc3ccccc3c2)no1`: the inhibition was -8.15%.

For `COc1cc(OC)cc(-c2nnc(SCC(=O)Nc3ccc(C(=O)O)cc3)s2)c1`, the inhibition was -10.5%.

With `S=C(NCCc1ccccc1)N1CCCCC1`, the inhibition was -2.11%.

On to `O=C(NNc1ncnc2c1cnn2-c1ccccc1)c1ccco1`, for which the inhibition is -5.13%.

For `O=C(CCN1CCc2ccccc2C(O)(c2ccccc2)C1)c1ccc2c(c1)OCCO2` (stereo not given), the inhibition is 95.3% (active).

In the case of `Cc1nn(C)c(C)c1CN(C(=O)CCc1nnc(Cc2c[nH]c3ccccc23)o1)C(C)C`, the inhibition is -4.01%.

As for `COc1ccc(CNC2CCCCC2)cc1`, the inhibition was 72.3% (active).

With `Cc1nc2ccccc2c(C)c1C(=O)c1ccc(F)cc1`, the inhibition is -3.66%.

As to `CC(=O)NCC(=O)N(Cc1ccco1)C1(C(=O)NC2CCCC2)CCCCC1`, the inhibition was 1.81%.

Regarding `O=C1CS(=O)CN1c1ccc(Oc2ccccc2)cc1` (stereo not given), the inhibition is -2.75%.

In the case of `COc1ccc(C2C(C#N)=C(N)N(c3ncn[nH]3)C3=C2C(=O)CCC3)cc1` (stereo not given), the inhibition was -5.04%.

With `O=C(Nc1nc2ccc(S(=O)(=O)N3CCCC3)cc2s1)C1CCCO1` (stereo not given), the inhibition is 2.48%.

Take `Cc1cc([N+](=O)[O-])ccc1NCc1cccc([N+](=O)[O-])c1`: the inhibition is -1.47%.

As to `c1ccc(CSCCc2ccncc2)cc1`, the inhibition was 1.66%.

As for `CC(=O)Nc1ccc(S(=O)(=O)Nc2nccc(/C=C/c3ccccc3F)n2)cc1`, the inhibition was -6.64%.

For `C/C(=N\NC(=O)COc1c(C)cccc1C)c1cccs1`, the inhibition is 2.87%.

Regarding `CCOC(=O)N1CCN(C(c2cccnc2)c2ccc3cccnc3c2O)CC1` (stereo not given), the inhibition was 100% (active).

Take `O=C(N/N=C/c1ccc([N+](=O)[O-])o1)c1cccc(S(=O)(=O)N2CCOCC2)c1`: the inhibition was 99.2% (active).

Consider `C/C(=C\c1ccco1)CN1CCC(N2CCC(C(=O)N3CCOCC3)CC2)CC1`, for which the inhibition is 77.8% (active).

`O=C(Nc1ccccc1C(=O)N1CCOCC1)c1ccc(Cl)cc1`: the inhibition is 1.24%.

Turning to `CCN1CCN(C(=O)CN(C)S(=O)(=O)c2ccc3ccccc3c2)CC1`, the inhibition is 0.63%.

As for `Cc1nc(SCc2ccc(F)cc2)c([N+](=O)[O-])[nH]1`, the inhibition is -7.82%.

With `O=c1c(Cl)c(NC2CC2)cnn1-c1ccccc1`, the inhibition was -1.71%.

Consider `COc1ccc(N2C(=O)C(CC(=O)Nc3ccccc3)N(Cc3ccc(OC)c(OC)c3)C2=O)cc1` (stereo not given), for which the inhibition is -5.05%.

Consider `O=C(O)c1n[nH]nc1-c1ccccc1`, for which the inhibition was -4.14%.

For the compound `CCOC(=O)Cn1nnnc1C`, the inhibition is -3.4%.

Turning to `COc1ccc(Nc2cc(C)nc(-n3nc(C)cc3C)n2)cc1`, the inhibition was 28.9%.

Regarding `Cc1ccc(C)c(NC(CC(=O)c2ccccc2)C(=O)OCC(=O)c2cccs2)c1` (stereo not given), the inhibition is 17.1%.

Take `COc1ccc(-c2cn3cccnc3n2)cc1`: the inhibition is 10.2%.

For the compound `Cc1ccc(CNC(=O)c2cccnc2Cl)cc1`, the inhibition was 0.71%.

Turning to `CC(=O)Nc1cccc(OCC(=O)/C=C2\N(C)c3ccccc3C2(C)C)c1`, the inhibition is 48.1%.

In the case of `COCCCNC(=O)CNC(=S)N(Cc1cc(OC)c(OC)c(OC)c1)C1CCCC1`, the inhibition was -3.29%.

Turning to `Cc1ccc(/C=N\n2c(-c3ccccc3)n[nH]c2=S)s1`, the inhibition was 0.81%.

`C=CCn1c(N)c(C(=O)OCC(C)C)c2nc3ccccc3nc21`: the inhibition is 61% (active).

As to `N#Cc1c(-c2ccc(Cl)cc2)c2c([nH]c1=S)CCCC2`, the inhibition is -2.73%.

`COc1cc(C2C(C(=O)Nc3ccccc3OC)=C(C)Nc3ncnn32)ccc1O` (stereo not given): the inhibition is -3.99%.

On to `CCN(CC(=O)Nc1ccc(Cl)c(S(=O)(=O)N(C)C)c1)Cc1nc2ccccc2c(=O)[nH]1`, for which the inhibition was -6.29%.

With `CCCN(CCC)CCCNC(=O)CNC(=O)c1nn(-c2ccc(OC)cc2)c(=O)c2ccccc12`, the inhibition is 1.38%.

Consider `O=C(c1ccc2c(c1)N(Cc1ccc(F)cc1)C(=O)c1ccccc1S2(=O)=O)N1CCN(c2ccccn2)CC1`, for which the inhibition was 97% (active).

Turning to `CC(=O)Nc1ccc(/C=N/NC(=O)c2cccs2)cc1`, the inhibition is -2.65%.

On to `COc1ccccc1/C=C/CN1CCC(CO)(Cc2ccccc2)CC1`, for which the inhibition was 32.1%.

Consider `O=C(CCN1C(=O)C2C3C=CC(C3)C2C1=O)Oc1ccc2ccccc2c1` (stereo not given), for which the inhibition is 24%.

On to `COc1cccc(NC(=O)c2ccc(Cn3cc([N+](=O)[O-])cn3)o2)c1`, for which the inhibition is 47.4%.

In the case of `CCOC(=O)NNC(=O)c1ccc(Cl)cc1`, the inhibition was -5.24%.

Consider `CC(=O)c1cccc(NC(=O)Nc2ccc(C)cc2)c1`, for which the inhibition was -3.66%.

For the compound `Cc1ccc(Nc2nc(CSc3nnnn3-c3ccccc3)cc(=O)[nH]2)cc1`, the inhibition is 97.7% (active).

Regarding `CCCCCCCNc1nc(Cl)nc(NCCO)n1`, the inhibition is -8.89%.

For `Cc1ccc(NC(=S)N(CCCN2CCC(C)CC2)Cc2ccco2)cc1`, the inhibition is 37.4%.

Consider `CCOC(=O)c1c(C)[nH]c(=S)c(C#N)c1-c1ccccc1`, for which the inhibition is -3.7%.

For `C=CCNCCCCOc1ccccc1`, the inhibition is 34.8%.

For the compound `O=C(Nc1nnc(C2CC2)s1)C1=NN(C2CCS(=O)(=O)C2)C(=O)CC1` (stereo not given), the inhibition is -3.9%.

Regarding `COc1ccc(CCN(C(=O)COc2ccccc2)c2nc(-c3ccccc3)cs2)cc1OC`, the inhibition was 52.1% (active).

Turning to `Cc1ccc(C)c(-n2ccnc2SCC(N)=O)c1`, the inhibition is -3.12%.

The values are drawn from PubChem BioAssay AID1063 (University of Pittsburgh Molecular Library Screening Center, 2008).
